Screening results from PubChem.
A selection: hits, their analogues and other compounds. The true share with any hit is near 4.7%.
D1 potentiator – Potentiators of Human D1 Dopamine Receptor: qHTS | D(1A) dopamine receptor (Homo sapiens), P21728 | HEK293 TREx D1 cells, calcium flux, dopamine EC20 potentiation | potentiation, % at 10 µM | 0.036% of 360,000 active; in the data active = potentiation above about 30%; note: 0% is about no effect
Target sequence (P21728 whole entry, looked up): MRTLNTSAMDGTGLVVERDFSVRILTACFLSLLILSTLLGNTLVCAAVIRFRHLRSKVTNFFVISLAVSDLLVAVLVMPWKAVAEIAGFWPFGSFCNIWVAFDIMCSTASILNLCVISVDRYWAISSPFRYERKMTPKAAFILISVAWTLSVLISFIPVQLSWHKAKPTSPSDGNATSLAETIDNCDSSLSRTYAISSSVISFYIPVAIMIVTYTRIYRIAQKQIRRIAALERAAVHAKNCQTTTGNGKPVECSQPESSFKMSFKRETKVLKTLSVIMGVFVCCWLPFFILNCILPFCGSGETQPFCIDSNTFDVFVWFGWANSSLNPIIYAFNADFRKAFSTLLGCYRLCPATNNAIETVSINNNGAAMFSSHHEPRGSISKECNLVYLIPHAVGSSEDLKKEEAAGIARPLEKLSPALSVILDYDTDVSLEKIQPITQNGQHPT
TRHR PAM – qHTS for Small Molecule Agonists and Allosteric Enhancers of Human TRH Receptor: Primary Screen for Enhancers. Thyrotropin-releasing hormone receptor (Homo sapiens), P34981. TRHR cells, fluo-8 calcium fluorescence, EC20 TRH enhancement. 0.66% of 360,000 active. enhancement, % at 2 µM; in the data active = enhancement above about 30%; note: 0% is about no effect
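TRHR-expressing cells loaded with fluo-8 calcium dye were read kinetically (ex 480/em 530) during compound addition, then stimulated with an EC20 of TRH (10 nM final). Enhancement of the Gq-mediated intracellular calcium response was scored.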
D1 antag – Antagonist of Human D 1 Dopamine Receptor: qHTS. activity change, negative = inhibition, % at 10 µM. HEK293 TREx D1 cells, calcium flux, dopamine EC80; active compounds read low. 3.2% of 360,000 active. D(1A) dopamine receptor (Homo sapiens), P21728; in the data active = activity change below about -30%; note: % is set by controls: 0 for no effect and ±100 for the full control effect
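Cells carrying a force-coupled, tetracycline-inducible human D1 receptor report calcium flux. Each well gets a 10 s baseline, compound with 180 s monitoring, then an EC80 dopamine stimulus with a second 180 s kinetic read.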
D1 ag – Allosteric Agonists of the Human D1 Dopamine Receptor: qHTS; D(1A) dopamine receptor (Homo sapiens), P21728; HEK293 T-REx D1 cells, calcium flux, agonist mode; activation, % at 2 µM; 1% of 360,000 active; AID 504660, 2011; note: 0% is about no effect
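Inducible HEK293 T-REx D1 cells, force-coupled to calcium signalling, were plated at 4000 cells/well with tetracycline and held overnight at 30 C. After no-wash calcium dye loading, compound-evoked calcium rise over 180 s flagged agonists.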
TRHR ag – qHTS for Small Molecule Agonists and Allosteric Enhancers of Human TRH Receptor: Primary Screen for Agonists. Thyrotropin-releasing hormone receptor (Homo sapiens), P34981. activation, % at 2 µM. AID 493084, 2011. 0.18% of 360,000 active. TRHR cells, calcium flux fluo-8, FDSS agonist mode; note: 0% is about no effect
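In this calcium-flux screen, cells bearing human TRHR are dye-loaded with fluo-8, baselined for 10 cycles, then exposed to library compounds; positive kinetic calcium responses during the agonist phase mark hits, with TRH as control.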
* = called active by the depositor; ! = repeats disagree. Cut-off read from the data, not from the text of the source, unless noted: active = activation above about 30%; inactive = the rest.

How did CCOC(=O)c1c(C)c(-c2ccccc2)n(CC(=O)Nc2cccc(F)c2)c1C do in these assays?
D1 potentiator: -5; TRHR PAM: -1; D1 antag: -4; D1 ag: 4; TRHR ag: 0

Results for COC(=O)c1ccc(NC(=O)COc2ccc([N+](=O)[O-])cc2)cc1 ?
D1 potentiator: -4; TRHR PAM: 11; D1 antag: -35*; D1 ag: 18; TRHR ag: -1

How did COc1c2ccc(C(=O)NCCCCc3ccccc3)cc2nn1C do in these assays?
D1 potentiator: -8; TRHR PAM: 4; D1 antag: -35*; D1 ag: 3; TRHR ag: 0

What do the screens show for `CN(CC(=O)Nc1ccc(OC(F)(F)F)cc1)C(=O)/C=C/c1cc2c(cc1[N+](=O)[O-])OCO2`?
D1 potentiator: -2; TRHR PAM: -5; D1 antag: -49*; D1 ag: 1; TRHR ag: 0

Results for CCOc1ccccc1OCC(=O)Nc1ccc(OC)c(S(=O)(=O)N2CCCCC2)c1 ?
D1 potentiator: 0; TRHR PAM: 1; D1 antag: -11; D1 ag: -1; TRHR ag: 0

Results for COc1ccc(CCNc2nc3c(-c4cccc(C)c4)nnn3c3ccccc23)cc1OC ?
D1 potentiator: 0; TRHR PAM: 0; D1 antag: 1; D1 ag: 2; TRHR ag: 0

Results for COc1ccccc1CCNC(=O)Cc1c(C)c2cc(Cl)c(O)cc2oc1=O ?
D1 potentiator: 0; TRHR PAM: 12; D1 antag: 14; D1 ag: 1; TRHR ag: 0

What do the screens show for `COc1ccc(CC(=O)NCc2nc3cccnc3n2Cc2ccc(C)cc2)cc1OC`?
D1 potentiator: -3; TRHR PAM: 2; D1 antag: 8; D1 ag: 0; TRHR ag: 0

Results for COc1cccc(C(c2nnnn2CC2CCCO2)N2CCN(C(=O)c3ccco3)CC2)c1OC (centres undefined) ?
D1 potentiator: -1; TRHR PAM: 2; D1 antag: -38*; D1 ag: 6; TRHR ag: 0

What do the screens show for `NC(=O)c1c(NC(=O)c2c(F)cccc2F)sc2c1CCN(Cc1ccccc1)C2`?
D1 potentiator: -1; TRHR PAM: 6; D1 antag: 12; D1 ag: 155*; TRHR ag: 49*

What do the screens show for `CN1\C(=C/C=C/C=C/C=[N+](C)C)C(C)(C)c2ccccc21`?
D1 potentiator: 6; TRHR PAM: 47*; D1 antag: -20; D1 ag: 324*; TRHR ag: 142*

How did Cc1ccc(-n2nnnc2SCC(=O)Nc2cc(C)on2)c(C)c1 do in these assays?
D1 potentiator: -7; TRHR PAM: 2; D1 antag: -17; D1 ag: 0; TRHR ag: -1

Results for CCS(=O)(=O)c1ccccc1C(=O)N(Cc1cccnc1)c1nc2cc(C)c(C)cc2s1 ?
D1 potentiator: 0; TRHR PAM: -2; D1 ag: -3; TRHR ag: 0

What do the screens show for `CN(C)c1c2ccccc2nc2c(F)c(F)c(F)c(F)c12`?
D1 potentiator: 2; TRHR PAM: -5; D1 antag: 3; D1 ag: 2; TRHR ag: 0

What do the screens show for `CCN1CCc2c(sc(NC(=O)Cc3ccccc3)c2C(N)=O)C1`?
D1 potentiator: -2; TRHR PAM: 7; D1 antag: -24; D1 ag: 6; TRHR ag: 1

Results for Cc1cccc(NC(=O)CN2C(=O)N/C(=C/c3ccc(C)s3)C2=O)c1 ?
D1 potentiator: -5; TRHR PAM: 10; D1 antag: -7; D1 ag: 53*; TRHR ag: 14

What do the screens show for `Cc1ccc(Oc2ccc(NC(=O)C3=CC=CN4CCS(=O)(=O)N=C34)cc2)cc1`?
D1 potentiator: -9; TRHR PAM: -9; D1 antag: 2; D1 ag: 32*; TRHR ag: 0

Results for COc1cc2ncnc(NCc3ccccc3)c2cc1OC ?
D1 potentiator: -8; TRHR PAM: -1; D1 antag: -2; D1 ag: 2; TRHR ag: 0

Results for Nc1c(C(=O)c2ccc(Cl)cc2)sc2nsc(SCCN3CCOCC3)c12 ?
D1 potentiator: -1; TRHR PAM: -5; D1 antag: -25; D1 ag: 103*; TRHR ag: 27

What do the screens show for `Cc1ccc(C)c(NC(=O)C(c2ccccc2)N2Cc3ccccc3C2=O)c1` (centres undefined)?
D1 potentiator: 7; TRHR PAM: 32*; D1 antag: -7; D1 ag: 6; TRHR ag: 0

What do the screens show for `S=C(NCc1ccc(Cl)cc1Cl)Nc1ccccc1`?
D1 potentiator: -7; TRHR PAM: 0; D1 antag: -31*; D1 ag: 26; TRHR ag: 1

How did CC(=O)c1c(C)[nH]c(C(=O)Nc2cccc(S(=O)(=O)N(C)c3ccccc3)c2)c1C do in these assays?
D1 potentiator: -5; TRHR PAM: -4; D1 antag: -44*; D1 ag: 7; TRHR ag: 0

How did CN(C)S(=O)(=O)c1ccc2c(c1)N(CC(=O)N1CCN(c3cccc(Cl)c3)CC1)CCS2 do in these assays?
D1 potentiator: 1; TRHR PAM: 8; D1 antag: 2; D1 ag: 6; TRHR ag: 0

What do the screens show for `CCCS(=O)(=O)c1c(S(=O)(=O)CCC)c2cc(C(C)(C)C)ccn2c1C(=O)c1ccc(OC)c(OC)c1`?
D1 potentiator: -1; TRHR PAM: 7; D1 antag: 3; D1 ag: 22; TRHR ag: -1

What do the screens show for `Cc1ccccc1C(=O)Nc1sc2c(c1C(=O)N1CCCCC1)CCC(C(C)(C)C)C2` (centres undefined)?
D1 potentiator: 0; TRHR PAM: 3; D1 antag: -8; D1 ag: -1; TRHR ag: 0

How did NCCc1c(-c2ccccc2)n(-c2ccccc2)c2ccccc12 do in these assays?
D1 potentiator: 1; TRHR PAM: -2; D1 antag: 21; D1 ag: 102*; TRHR ag: 13

What do the screens show for `COc1cc(C2CC(=O)N(CC(=O)Nc3ccccc3F)c3ccccc3S2)cc(OC)c1OC` (centres undefined)?
D1 potentiator: -6; TRHR PAM: 0; D1 antag: 7; D1 ag: 6; TRHR ag: 1

What do the screens show for `COc1ccccc1Oc1ccc(N2CC(C(=O)OCC(=O)c3ccccc3)CC2=O)cc1` (centres undefined)?
D1 potentiator: -13; TRHR PAM: 8; D1 antag: -30*; D1 ag: 5; TRHR ag: 1

How did Cc1ccc(S(=O)(=O)Cc2ccc(C(=O)NC3CCCC3)o2)cc1 do in these assays?
D1 potentiator: 0; TRHR PAM: -1; D1 antag: -7; D1 ag: 1; TRHR ag: 0

Results for Cc1ccc(C)c(S(=O)(=O)NCc2ccc(C(=O)N3CCCCCC3)cc2)c1 ?
D1 potentiator: -10; TRHR PAM: -11; D1 antag: -32*; D1 ag: 13; TRHR ag: 0
